Test results as given in PubChem BioAssay AID1159580 (chemical genetic matrix, 2015).
Where “and” joins values, the source holds several entries; their conditions need not be identical. Equal entries are not always repeated. About 2,000 (36%) of roughly 5,500 compounds were called active. Roughly 18% stayed inconclusive and do not appear here. Rule as the data show it: active = normalized growth mostly below about 0.91 (no sharp cut-off); inconclusive = no clear call, values can overlap the other calls; inactive = mostly above about 0.92. This is one part of the list.

Experiment: chemical genetic growth profiling, strain panel (AID 1159580);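 also: tested at 20 µM; growth read once vehicle control cultures reached saturation at 30 °C; 1 = growth at the plate median or of vehicle wells; lower values mean less growth of the strain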
Conditions: growth OD

Measured: normalized growth

C=C1C(N)CC2CC1C2(C)C (stereo not given)
inactive: S. cerevisiae deletion strains, locus YAL021C, strain ccr4, stronger effect = lower value 1.01 | S. cerevisiae deletion strains, locus YAL026C, strain drs2, stronger effect = lower value 1.01 | S. cerevisiae deletion strains, locus YAL030W, strain snc1, stronger effect = lower value 1.01 | S. cerevisiae deletion strains, locus YBL061C, strain skt5, stronger effect = lower value 1 | S. cerevisiae deletion strains, locus YBR009C, strain hhf1, stronger effect = lower value 1.01 | S. cerevisiae deletion strains, locus YBR021W, strain FUR4, stronger effect = lower value 1 | S. cerevisiae deletion strains, locus YBR023C, strain chs3, stronger effect = lower value 0.985 | S. cerevisiae deletion strains, locus YBR171W, strain sec66, stronger effect = lower value 0.99 | S. cerevisiae deletion strains, locus YBR229C, strain ROT2, stronger effect = lower value 1.01 | S. cerevisiae deletion strains, locus YBR231C, strain swc5, stronger effect = lower value 0.999 | S. cerevisiae deletion strains, locus YBR279W, strain paf1, stronger effect = lower value 0.997 | S. cerevisiae deletion strains, locus YCL011C, strain gbp2, stronger effect = lower value 0.983 | S. cerevisiae deletion strains, locus YCL016C, strain dcc1, stronger effect = lower value 1.01 | S. cerevisiae deletion strains, locus YCL029C, strain bik1, stronger effect = lower value 1.02 | S. cerevisiae deletion strains, locus YCL069W, strain vba3, stronger effect = lower value 0.996 | S. cerevisiae deletion strains, locus YCR088W, strain abp1, stronger effect = lower value 0.989 | S. cerevisiae deletion strains, locus YDL005C, strain med2, stronger effect = lower value 0.991 | S. cerevisiae deletion strains, locus YDL035C, strain GPR1, stronger effect = lower value 0.994 | S. cerevisiae deletion strains, locus YDL040C, strain nat1, stronger effect = lower value 0.994 | S. cerevisiae deletion strains, locus YDL074C, strain BRE1, stronger effect = lower value 1.02 | S. cerevisiae deletion strains, locus YDL101C, strain DUN1, stronger effect = lower value 1.03 | S. cerevisiae deletion strains, locus YDL134C, strain PPH21, stronger effect = lower value 1.03 | S. cerevisiae deletion strains, locus YDL185W, strain tfp1, stronger effect = lower value 1.01 | S. cerevisiae deletion strains, locus YDL192W, strain arf1, stronger effect = lower value 0.996 | S. cerevisiae deletion strains, locus YDR001C, strain nth1, stronger effect = lower value 1 | S. cerevisiae deletion strains, locus YDR069C, strain doa4, stronger effect = lower value 0.98 | S. cerevisiae deletion strains, locus YDR101C, strain arx1, stronger effect = lower value 0.979 | S. cerevisiae deletion strains, locus YDR137W, strain rgp1, stronger effect = lower value 1 | S. cerevisiae deletion strains, locus YDR150W, strain NUM1, stronger effect = lower value 0.998 | S. cerevisiae deletion strains, locus YDR159W, strain sac3, stronger effect = lower value 0.975 | S. cerevisiae deletion strains, locus YDR162C, strain NBP2, stronger effect = lower value 1.01 | S. cerevisiae deletion strains, locus YDR195W, strain ref2 0.977 | S. cerevisiae deletion strains, locus YDR297W, strain sur2, stronger effect = lower value 1 | S. cerevisiae deletion strains, locus YDR318W, strain mcm21, stronger effect = lower value 1 | S. cerevisiae deletion strains, locus YDR334W, strain swr1, stronger effect = lower value 0.99 | S. cerevisiae deletion strains, locus YDR335W, strain msn5, stronger effect = lower value 0.995 | S. cerevisiae deletion strains, locus YDR388W, stronger effect = lower value 1 | S. cerevisiae deletion strains, locus YDR392W, strain spt3, stronger effect = lower value 1.01 | S. cerevisiae deletion strains, locus YDR502C, strain sam2, stronger effect = lower value 1.04 | S. cerevisiae deletion strains, locus YEL003W, strain gim4, stronger effect = lower value 0.998 | S. cerevisiae deletion strains, locus YEL037C, strain rad23, stronger effect = lower value 0.99 | S. cerevisiae deletion strains, locus YEL061C, strain CIN8 (second series), stronger effect = lower value 1.01 | S. cerevisiae deletion strains, locus YER015W, strain faa2, stronger effect = lower value 0.99 | S. cerevisiae deletion strains, locus YER016W, strain bim1, stronger effect = lower value 0.994 | S. cerevisiae deletion strains, locus YER110C, stronger effect = lower value 1.02 | S. cerevisiae deletion strains, locus YER111C, strain swi4, stronger effect = lower value 0.989 | S. cerevisiae deletion strains, locus YER155C, strain BEM2 (second series), stronger effect = lower value 1 | S. cerevisiae deletion strains, locus YER155C, strain BEM2, stronger effect = lower value 1 | S. cerevisiae deletion strains, locus YER167W, strain BCK2, stronger effect = lower value 1 | S. cerevisiae deletion strains, locus YFR010W, strain ubp6, stronger effect = lower value 1.01 | S. cerevisiae deletion strains, locus YGL078C, strain dbp3, stronger effect = lower value 1.04 | S. cerevisiae deletion strains, locus YGL086W, strain mad1, stronger effect = lower value 1 | S. cerevisiae deletion strains, locus YGL167C, strain pmr1, stronger effect = lower value 0.99 | S. cerevisiae deletion strains, locus YGL173C, strain kem1, stronger effect = lower value 0.998 | S. cerevisiae deletion strains, locus YGL227W, strain vid30, stronger effect = lower value 1 | S. cerevisiae deletion strains, locus YGL240W, strain doc1, stronger effect = lower value 0.994 | S. cerevisiae deletion strains, locus YGL248W, strain PDE1, stronger effect = lower value 1.04 | S. cerevisiae deletion strains, locus YGL253W, strain hxk2, stronger effect = lower value 1 | S. cerevisiae deletion strains, locus YGR078C, strain PAC10, stronger effect = lower value 1.04 | S. cerevisiae deletion strains, locus YGR135W, strain pre9, stronger effect = lower value 1.06 | S. cerevisiae deletion strains, locus YGR252W, strain gcn5, stronger effect = lower value 1.09 | S. cerevisiae deletion strains, locus YHR013C, strain ard1, stronger effect = lower value 1 | S. cerevisiae deletion strains, locus YHR027C, strain rpn1, stronger effect = lower value 0.996 | S. cerevisiae deletion strains, locus YHR030C, strain SLT2, stronger effect = lower value 0.996 | S. cerevisiae deletion strains, locus YHR079C, strain IRE1 (second series), stronger effect = lower value 1.01 | S. cerevisiae deletion strains, locus YHR079C, strain IRE1, stronger effect = lower value 0.994 | S. cerevisiae deletion strains, locus YHR094C, strain hxt1, stronger effect = lower value 1.02 | S. cerevisiae deletion strains, locus YHR129C, strain ARP1, stronger effect = lower value 1.01 | S. cerevisiae deletion strains, locus YHR142W, strain chs7, stronger effect = lower value 1.01 | S. cerevisiae deletion strains, locus YHR200W, strain rpn10, stronger effect = lower value 1.03 | S. cerevisiae deletion strains, locus YIL066C, strain RNR3, stronger effect = lower value 1.01 | S. cerevisiae deletion strains, locus YIL073C, strain SPO22, stronger effect = lower value 1.06 | S. cerevisiae deletion strains, locus YIL125W, strain kgd1, stronger effect = lower value 1.01 | S. cerevisiae deletion strains, locus YIR030C, strain dcg1, stronger effect = lower value 0.996 | S. cerevisiae deletion strains, locus YJL092W, strain hpr5, stronger effect = lower value 0.995 | S. cerevisiae deletion strains, locus YJL095W, strain BCK1 (second series), stronger effect = lower value 1.02 | S. cerevisiae deletion strains, locus YJL095W, strain BCK1, stronger effect = lower value 1.05 and 0.98 | S. cerevisiae deletion strains, locus YJL115W, strain asf1, stronger effect = lower value 0.99 | S. cerevisiae deletion strains, locus YJL129C, strain trk1, stronger effect = lower value 1.01 | S. cerevisiae deletion strains, locus YJL134W, strain LCB3, stronger effect = lower value 1 | S. cerevisiae deletion strains, locus YJL154C, strain vps35, stronger effect = lower value 0.998 | S. cerevisiae deletion strains, locus YJL164C, strain tpk1, stronger effect = lower value 0.997 | S. cerevisiae deletion strains, locus YJL166W, strain qcr8, stronger effect = lower value 0.997 | S. cerevisiae deletion strains, locus YJL168C, strain set2, stronger effect = lower value 1.01 | S. cerevisiae deletion strains, locus YJL187C, strain SWE1 (second series), stronger effect = lower value 1.05 | S. cerevisiae deletion strains, locus YJL187C, strain SWE1, stronger effect = lower value 0.997 | S. cerevisiae deletion strains, locus YJR066W, strain TOR1, stronger effect = lower value 0.953 | S. cerevisiae deletion strains, locus YKL009W, strain mrt4, stronger effect = lower value 0.998 | S. cerevisiae deletion strains, locus YKL068W, stronger effect = lower value 1.01 | S. cerevisiae deletion strains, locus YKL085W, strain MDH1 (second series), stronger effect = lower value 1.01 | S. cerevisiae deletion strains, locus YKL085W, strain MDH1, stronger effect = lower value 1.01 | S. cerevisiae deletion strains, locus YKL160W, strain elf1, stronger effect = lower value 0.998 | S. cerevisiae deletion strains, locus YKL190W, strain CNB1, stronger effect = lower value 1.01 | S. cerevisiae deletion strains, locus YKR001C, strain vps1, stronger effect = lower value 1.01 | S. cerevisiae deletion strains, locus YKR026C, strain gcn3, stronger effect = lower value 0.999 | S. cerevisiae deletion strains, locus YKR091W, strain srl3, stronger effect = lower value 0.996 | S. cerevisiae deletion strains, locus YLL001W, strain dnm1, stronger effect = lower value 1 | S. cerevisiae deletion strains, locus YLL026W, stronger effect = lower value 0.983 | S. cerevisiae deletion strains, locus YLL041C, strain sdh2, stronger effect = lower value 1.02 | S. cerevisiae deletion strains, locus YLR027C, strain aat2, stronger effect = lower value 0.985 | S. cerevisiae deletion strains, locus YLR039C, strain RIC1, stronger effect = lower value 1.06 | S. cerevisiae deletion strains, locus YLR058C, strain SHM2, stronger effect = lower value 1.02 | S. cerevisiae deletion strains, locus YLR102C, strain apc9, stronger effect = lower value 1 | S. cerevisiae deletion strains, locus YLR113W, strain HOG1, stronger effect = lower value 0.975 | S. cerevisiae deletion strains, locus YLR221C, strain rsa3, stronger effect = lower value 1 | S. cerevisiae deletion strains, locus YLR258W, strain gsy2, stronger effect = lower value 0.993 | S. cerevisiae deletion strains, locus YLR262C, strain YPT6 (second series), stronger effect = lower value 1.02 | S. cerevisiae deletion strains, locus YLR268W, strain sec22, stronger effect = lower value 0.992 | S. cerevisiae deletion strains, locus YLR320W, strain mms22, stronger effect = lower value 1 | S. cerevisiae deletion strains, locus YLR342W, strain FKS1, stronger effect = lower value 0.994 | S. cerevisiae deletion strains, locus YLR357W, strain rsc2, stronger effect = lower value 0.968 | S. cerevisiae deletion strains, locus YLR370C, strain arc18, stronger effect = lower value 0.986 | S. cerevisiae deletion strains, locus YLR371W, strain rom2, stronger effect = lower value 1 | S. cerevisiae deletion strains, locus YLR384C, strain iki3, stronger effect = lower value 0.999 | S. cerevisiae deletion strains, locus YLR418C, strain cdc73, stronger effect = lower value 1.05 | S. cerevisiae deletion strains, locus YML016C, strain PPZ1, stronger effect = lower value 1.01 | S. cerevisiae deletion strains, locus YML032C, strain rad52, stronger effect = lower value 1 | S. cerevisiae deletion strains, locus YML120C, strain ndi1, stronger effect = lower value 1.01 | S. cerevisiae deletion strains, locus YML124C, strain tub3, stronger effect = lower value 0.999 | S. cerevisiae deletion strains, locus YMR058W, strain fet3, stronger effect = lower value 1 | S. cerevisiae deletion strains, locus YMR078C, strain ctf18, stronger effect = lower value 1.01 | S. cerevisiae deletion strains, locus YMR125W, strain sto1, stronger effect = lower value 0.982 | S. cerevisiae deletion strains, locus YMR129W, stronger effect = lower value 1.02 | S. cerevisiae deletion strains, locus YMR205C, strain PFK2, stronger effect = lower value 0.997 | S. cerevisiae deletion strains, locus YMR223W, strain ubp8, stronger effect = lower value 1.02 | S. cerevisiae deletion strains, locus YMR231W, strain pep5, stronger effect = lower value 0.995 | S. cerevisiae deletion strains, locus YMR263W, strain SAP30, stronger effect = lower value 1.02 | S. cerevisiae deletion strains, locus YMR307W, strain GAS1, stronger effect = lower value 0.976 | S. cerevisiae deletion strains, locus YNL067W, strain RPL9B, stronger effect = lower value 1.03 | S. cerevisiae deletion strains, locus YNL071W, strain lat1, stronger effect = lower value 0.999 | S. cerevisiae deletion strains, locus YNL153C, strain GIM3, stronger effect = lower value 1.04 | S. cerevisiae deletion strains, locus YNL183C, strain NPR1, stronger effect = lower value 0.957 | S. cerevisiae deletion strains, locus YNL209W, strain ssb2, stronger effect = lower value 0.978 | S. cerevisiae deletion strains, locus YNL233W, strain BNI4, stronger effect = lower value 1.04 | S. cerevisiae deletion strains, locus YNL248C, strain rpa49, stronger effect = lower value 1.02 | S. cerevisiae deletion strains, locus YNL250W, strain rad50, stronger effect = lower value 1.03 | S. cerevisiae deletion strains, locus YNL271C, strain bni1, stronger effect = lower value 1.01 | S. cerevisiae deletion strains, locus YNL298W, strain CLA4, stronger effect = lower value 1.01 | S. cerevisiae deletion strains, locus YNL307C, strain MCK1, stronger effect = lower value 1.02 | S. cerevisiae deletion strains, locus YNL322C, strain KRE1 (second series), stronger effect = lower value 0.983 | S. cerevisiae deletion strains, locus YNR049C, strain mso1, stronger effect = lower value 0.992 | S. cerevisiae deletion strains, locus YNR052C, strain pop2, stronger effect = lower value 1.03 | S. cerevisiae deletion strains, locus YOL012C, strain htz1 1.56 | S. cerevisiae deletion strains, locus YOL147C, strain pex11, stronger effect = lower value 1.01 | S. cerevisiae deletion strains, locus YOR001W, strain rrp6, stronger effect = lower value 1.01 | S. cerevisiae deletion strains, locus YOR061W, strain CKA2, stronger effect = lower value 1.01 | S. cerevisiae deletion strains, locus YOR069W, strain VPS5, stronger effect = lower value 1.01 | S. cerevisiae deletion strains, locus YOR070C, strain gyp1, stronger effect = lower value 0.98 | S. cerevisiae deletion strains, locus YOR080W, strain dia2, stronger effect = lower value 0.998 | S. cerevisiae deletion strains, locus YOR083W, strain WHI5, stronger effect = lower value 0.994 | S. cerevisiae deletion strains, locus YOR106W, strain vam3, stronger effect = lower value 1.01 | S. cerevisiae deletion strains, locus YOR136W, strain idh2, stronger effect = lower value 1.01 | S. cerevisiae deletion strains, locus YOR144C, strain elg1, stronger effect = lower value 1 | S. cerevisiae deletion strains, locus YOR184W, strain ser1, stronger effect = lower value 0.995 | S. cerevisiae deletion strains, locus YOR231W, strain MKK1, stronger effect = lower value 0.969 | S. cerevisiae deletion strains, locus YOR265W, strain rbl2, stronger effect = lower value 0.981 | S. cerevisiae deletion strains, locus YOR270C, strain vph1, stronger effect = lower value 1.03 | S. cerevisiae deletion strains, locus YOR290C, strain snf2, stronger effect = lower value 0.994 | S. cerevisiae deletion strains, locus YOR316C, strain cot1, stronger effect = lower value 1.02 | S. cerevisiae deletion strains, locus YPL051W, strain arl3, stronger effect = lower value 0.972 | S. cerevisiae deletion strains, locus YPL078C, strain atp4, stronger effect = lower value 1 | S. cerevisiae deletion strains, locus YPL106C, strain sse1, stronger effect = lower value 0.963 | S. cerevisiae deletion strains, locus YPL240C, strain hsp82, stronger effect = lower value 0.996 | S. cerevisiae deletion strains, locus YPL256C, strain CLN2, stronger effect = lower value 1.01 | S. cerevisiae deletion strains, locus YPR119W, strain clb2, stronger effect = lower value 1 | S. cerevisiae deletion strains, locus YPR141C, strain kar3, stronger effect = lower value 0.993 | S. cerevisiae deletion strains, locus YPR163C, strain tif3, stronger effect = lower value 1.01 | S. cerevisiae deletion strains, locus YPR167C, strain met16, stronger effect = lower value 1.01 | S. cerevisiae deletion strains, strain wtn01, stronger effect = lower value 0.986 | S. cerevisiae strains, strain wild type, stronger effect = lower value 1.02
